Among the data in PubChem BioAssay (NCATS) are Potency and outcome values, retold here.

The nature of test [1]: qHTS to identify inhibitors of the type 1 interferon - major histocompatibility complex class I in skeletal muscle: primary screen against the NCATS LOPAC collection (AID 1347405).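 Further: lytic HiBiT luminescence reporting HLA-B protein level.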 Further: potency means the concentration at half of the fitted maximal effect. In outline: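 After 24 h at 37 C with compounds (7-point, 1:4.3 dilutions, 46 uM top final) plus 4 ng/ml IFN-beta, luminescence from lytic HiBiT detection was measured. HLA-B*08:01 in C25cl48 myoblasts carried an endogenous C-terminal HiBiT tag; medium lacked dexamethasone.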

Test [2] in a line: qHTS for inhibitors of adenylyl cyclases using a fission yeast platform: a pilot screen against the NCATS LOPAC library (AID 1347410). The method in brief:
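Inhibition of GNAS-stimulated AC9 activity in S. pombe was inferred from derepression of a PKA-repressed fbp1-GFP reporter, measured as cytometric fluorescence after 18 h at 30C with compounds at up to 57 µM.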

The nature of test [3]: Validation qHTS assay for inhibitors of Activation Induced Cytidine Deaminase (AID): UDG Counterscreen signal (AID 1347427). Further: potency means the concentration at half of the fitted maximal effect. In outline: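 Fluorescence at 560 nm excitation, 665 nm emission reports UDG signal after 250 mM NaOH (2x) addition and 30 min. Enzymes (AID 1 uM, UDG 2 U/mL, at 4/3x) preincubated 10 min with compound, then 4 h with 4x 250 nM DJC20/DJC23 substrate at room temperature.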

For test [4], the target named is Single-stranded DNA cytosine deaminase (Homo sapiens) (UniProt Q9GZX7). In words: Validation qHTS assay for inhibitors of Activation Induced Cytidine Deaminase (AID): AID signal (AID 1347429). Further: potency means the concentration at half of the fitted maximal effect. The method in brief: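 Compounds (final up to 114 uM) preincubated with AID plus UDG; 250 nM DJC20/DJC23 substrate mix (4x stock) added, 4 hr at room temperature, then NaOH, 30 min. Read 1 fluorescence at 540 nm excitation, 590 nm emission.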
Single-stranded DNA cytosine deaminase (Homo sapiens), sequence (Q9GZX7 whole entry, looked up): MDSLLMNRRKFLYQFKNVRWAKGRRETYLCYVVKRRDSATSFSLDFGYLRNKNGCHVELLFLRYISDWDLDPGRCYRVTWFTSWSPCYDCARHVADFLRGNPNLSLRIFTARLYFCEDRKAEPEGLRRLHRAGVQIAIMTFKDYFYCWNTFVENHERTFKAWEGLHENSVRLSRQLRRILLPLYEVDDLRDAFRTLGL

A short description of test [5]: Primary qHTS for inhibitors of La Crosse Virus (LACV) - induced cell death in SH-SY5Y cells (AID 1508616). Further: potency means the concentration at half of the fitted maximal effect. The method in brief: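 Rescue of virus-induced death was read as ATPLite luminescence after 6 days at 37C, scaled between DMSO wells with LACV and without virus. Cells were SH-SY5Y, 6000/well, infected at 0.01 MOI after compound addition.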
The target of test [6] is Calcium and integrin-binding protein 1 (Homo sapiens) (UniProt Q99828). Description: Validation qHTS for Identification of Calcium Integrin Binding protein 1 (CIB1) Competitor (AID 1508618). In outline: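 Displacement of FITC-alphaIIb peptide (100 nM) from CIB1-GST (1 uM) is monitored by polarization in quantitative HTS format; buffer carries 5 mM CaCl2 and 125 mM NaCl at pH 7.4, incubations are at room temperature.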
Calcium and integrin-binding protein 1 (Homo sapiens), sequence (Q99828 whole entry, looked up): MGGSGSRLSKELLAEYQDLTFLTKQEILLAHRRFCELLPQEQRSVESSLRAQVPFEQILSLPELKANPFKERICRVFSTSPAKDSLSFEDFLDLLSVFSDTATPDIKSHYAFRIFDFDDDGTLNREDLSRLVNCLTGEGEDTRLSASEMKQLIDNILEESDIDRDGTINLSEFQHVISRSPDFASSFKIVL

Test [7] in a line: qHTS to identify inhibitors of the type 1 interferon - major histocompatibility complex class I in skeletal muscle: primary screen against the NCATS Pharmaceutical Collection (AID 1347407).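 Further: luminescence of HiBiT knocked into endogenous HLA-B as interferon-induced MHC class I level.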 The method in brief:
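A qHTS format is used: 8-point, 1:5 compound series with 46 uM top final concentration, applied alongside 4 ng/ml IFN-beta to HLA-B*08:01-HiBiT knock-in myoblasts. Luminescence is measured after 24 h treatment.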

Test [8] deals with Protein phosphatase 1D (Homo sapiens) (UniProt O15297). In words: RapidFire Mass Spectrometry qHTS Assay for Modulators of WT P53-Induced Phosphatase 1 (WIP1) (AID 1347424).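 Further: amount of dephosphorylated VEPPL-S-QETFS peptide product formed by WIP1; series mostly up to about 63 µM.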 The method in brief: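 Mass-spectrometric measurement of dephosphorylated peptide after a 5 min room-temperature reaction of 10 nM WIP1 with 2 uM phosphopeptide, following 1 h compound preincubation in 30 mM MgCl2 buffer.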
Protein phosphatase 1D (Homo sapiens), sequence (O15297 whole entry, looked up): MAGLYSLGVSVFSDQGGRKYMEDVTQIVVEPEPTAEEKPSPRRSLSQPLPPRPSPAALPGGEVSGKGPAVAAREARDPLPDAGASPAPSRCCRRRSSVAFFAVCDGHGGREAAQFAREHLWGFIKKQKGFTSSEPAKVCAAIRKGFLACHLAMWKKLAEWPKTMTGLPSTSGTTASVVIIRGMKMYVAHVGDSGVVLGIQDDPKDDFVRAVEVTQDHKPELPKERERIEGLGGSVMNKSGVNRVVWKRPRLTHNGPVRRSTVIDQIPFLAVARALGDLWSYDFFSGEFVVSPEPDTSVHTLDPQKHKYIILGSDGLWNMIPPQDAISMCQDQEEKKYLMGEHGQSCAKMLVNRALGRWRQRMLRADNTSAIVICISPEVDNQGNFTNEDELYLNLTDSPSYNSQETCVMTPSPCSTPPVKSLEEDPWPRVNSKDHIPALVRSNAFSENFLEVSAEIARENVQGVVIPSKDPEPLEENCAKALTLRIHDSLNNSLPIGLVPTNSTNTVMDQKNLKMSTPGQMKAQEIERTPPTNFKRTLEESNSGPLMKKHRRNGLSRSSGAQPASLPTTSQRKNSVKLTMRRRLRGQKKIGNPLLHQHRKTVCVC

Test [9] has the same target. Description: Rhodamine-PBP qHTS Assay for Modulators of WT P53-Induced Phosphatase 1 (WIP1) (AID 1347425). In outline:
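5 nM WIP1 + 10 uM Rh-PBP, 50 mM Tris pH 7.5, 30 mM MgCl2, 1 mM TCEP, 0.1 mM EGTA, BSA; cpds pinned, 1 hr RT; + 10 uM phosphopeptide; fluorescence 1-min reads x 11 min; delta = f1 - f0.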

In test [10] the target is Calcium and integrin-binding protein 1 (Homo sapiens) (UniProt Q99828). In words: Primary qHTS for Identification of Calcium Integrin Binding Protein 1 (CIB1) Competitor (AID 1508620).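 Further: GST tagged CIB1 binding a fluorescein labelled alphaIIb integrin peptide tracer; top concentration of the series differs between compounds.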 The method in brief: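 Fluorescence polarization competition: CIB1-GST (1 uM final) preincubated with compound 15 min at room temperature, then FITC-labeled alphaIIb peptide (100 nM final) added for another 15 min. Polarization read at Ex 480/Em 540.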

Molecules are shown by their SMILES. Results filed as inconclusive are left out. Active and inactive are the calls of the source. The call rests on the fitted dose curve; in most records, active means well fitted curve in the direction sought with a large enough effect; inconclusive means small, poorly fitted or top-dose-only effect, or another doubt; inactive means no such curve, though single readings can be large; an effect the other way counts as inactive or inconclusive.

In the case of `CN(N=O)c1ccc(O)c(O)c1`, in test [1], the Potency entry is “inactive”.

Consider `C[N+]1(C)CCc2cc3c(cc2[C@H]1[C@@H]1OC(=O)c2c1ccc1c2OCO1)OCO3`, for which the Potency entry in test [1], in test [3], in [4], in test [5] and in [6] was “inactive” in each case. Also, the compound was classed as inactive in test [2].

Regarding `CC(N)[C@H](O)c1ccc(O)c(O)c1` (stereo partly drawn), the Potency result in [1], in [3], in test [4], in [5] and in [6] was “inactive” in each case. Moreover, the compound was classed as inactive in test [2].

On to `OCc1cnc[nH]1`, for which the Potency entry in test [1], in test [3], in [4], in test [5] and in test [6] was “inactive” each time. Further, the result in [2] was inactive.

Turning to `C[C@H](Cc1ccc2c(c1)OC(C(=O)O)(C(=O)O)O2)NC[C@H](O)c1cccc(Cl)c1`, the Potency result in test [1], in test [3], in test [4], in [5] and in [6] was “inactive” each time. Further, the compound was called inactive in test [2].

Turning to `NC(CCCCCP(=O)(O)O)C(=O)O` (stereo not drawn), the Potency result in test [1], in test [4], in test [5] and in test [6] was “inactive” throughout.

Consider `NC(N)=Nc1ccc2[nH]c3c(c2c1)C[C@@]1(O)[C@H]2Cc4ccc(O)c5c4[C@@]1(CCN2CC1CC1)[C@H]3O5`, for which the Potency entry in [1], in test [3], in test [5] and in [6] was “inactive” in each case. Besides, the Potency in [4] was 79.4 µM (active).

Regarding `NC(C(=O)O)c1cc(=O)[nH]o1` (stereo not drawn), the Potency result in [1], in [4], in test [5] and in test [6] was “inactive” throughout.

Consider `CCCN(CCC)CCc1ccc(O)c(O)c1`, for which the Potency entry in test [1], in test [3], in test [4], in [5] and in [6] was “inactive” throughout.

Take `CCCN(CCC)C1Cc2cc(OC)c(OC)cc2C1`: the Potency result in test [1], in [3], in test [4], in [5] and in test [6] was “inactive” each time.

`C[N+](C)(C)CC#CCOC(=O)Nc1cccc(Cl)c1`: the Potency entry in test [1], in [3], in test [4], in [5] and in test [6] was “inactive” throughout.

`NC(=O)c1cc(N2CC2)c([N+](=O)[O-])cc1[N+](=O)[O-]`: the Potency entry in [1], in test [3], in test [4], in test [5] and in test [6] was “inactive” each time.

Consider `CC(C)(C)c1o[nH]c(=O)c1CC(N)C(=O)O` (stereo not drawn), for which the Potency result in [1], in test [3], in [4], in test [5] and in test [6] was “inactive” throughout.

As for `O=[N+]([O-])/C=C/c1ccc2c(c1)OCO2`, the Potency in test [1] was 7.08 µM (active). Further, the Potency entry in test [4] is “inactive”.

`CN1CC[C@@]2(C)c3cc(O)ccc3N(C)C12` (stereo partly drawn): the Potency entry in test [1], in [5] and in [6] was “inactive” each time. The Potency in [4] was 12.6 µM (active).

For `c1ccc2c(c1)[I+]c1ccccc1-2`, the Potency in [1] was 8.91 µM (active). Besides, the Potency result in test [4] and in test [6] was “inactive” throughout.

On to `N#CCCN`, for which the Potency entry in test [1], in test [3], in [4], in test [5] and in [6] was “inactive” in each case.

On to `CC1(C(=O)O)C2CCC(O2)C1(C)C(=O)O` (stereo not drawn), for which the Potency in [1] is 12.6 µM (active). Besides, the Potency result in test [3], in [4] and in [6] was “inactive” in each case.

With `CCOC(=O)c1ncn2c1[C@@H]1CCCN1C(=O)c1cc(OC)ccc1-2`, the Potency result in test [1], in [4], in [5] and in [6] was “inactive” each time.

As for `CC(C)(C)c1cc(C=C(C#N)C#N)cc(C(C)(C)C)c1O`, the compound was called inactive in test [2]. In addition, the Potency in test [3] is 70.8 µM (active). Further, the Potency result in [4], in test [5] and in test [6] was “inactive” each time.

For `O=C1C=CC(=O)C=C1`, the Potency result in test [1], in test [3], in test [4], in test [5] and in [6] was “inactive” in each case.

As to `O=S1(=O)N(CCN2CC=C(c3c[nH]c4cc(F)ccc34)CC2)c2cccc3c2N1CCC3`, the Potency result in test [1], in test [5] and in test [6] was “inactive” in each case.

On to `Cc1cc([C@@H]2CCCN2C)on1`, for which the Potency entry in test [1], in test [4], in test [5] and in [6] was “inactive” in each case.

As for `CC(N)Cc1c[nH]c2ccc(O)cc12` (stereo not drawn), the Potency entry in test [1], in test [3], in [4], in test [5] and in test [6] was “inactive” each time.

On to `CC(C)(O)[C@@H]1C2OC(=O)[C@@H]1[C@]1(O)C[C@H]3O[C@]34C(=O)O[C@H]2[C@]14C` (tested in a mixture with another compound), for which the Potency entry in [1], in test [4], in test [5] and in test [6] was “inactive” throughout.

As for `CNc1ccc2oc(C[C@H]3O[C@@]4(CC[C@H]3C)O[C@H]([C@H](C)C(=O)c3ccc[nH]3)[C@H](C)C[C@H]4C)nc2c1C(=O)O`, the Potency in [1] was 3.98 µM (active). Further, the Potency entry in test [3], in [4] and in test [6] was “inactive” throughout.

As for `NC(N)=NOCC[C@H](N)C(=O)O`, the Potency entry in test [1], in test [4], in test [5] and in test [6] was “inactive” throughout.

`Cc1c2ccncc2c(C)c2c1[nH]c1ccccc12`: the Potency was 7.08 µM (active) in test [1] and 1.58 µM (active) in test [5]. Also, the Potency result in [3], in test [4] and in test [6] was “inactive” each time.

`CCCSP(=O)(OCC)SCCC`: the result in test [7] and in test [9] was inactive. Moreover, the Potency entry in [8] and in test [10] was “inactive” in each case.

For the compound `CCN1C[C@@]2(COC)C3[C@@H](OC)C4[C@@H]1C3([C@@H]1C[C@]3(O)[C@H](OC(=O)c5ccccc5)[C@@H]1[C@]4(OC(C)=O)[C@@H](O)[C@@H]3OC)[C@H](OC)C[C@H]2O`, the Potency result in [1], in test [3], in test [4], in test [5] and in [6] was “inactive” throughout.

In the case of `CO[C@H]1CC=C2CCN3CCC4=C(CC(=O)OC4)[C@]23C1`, the Potency entry in [1], in [3], in test [4], in test [5] and in [6] was “inactive” each time.
